Test results from PubChem BioAssay (NCATS).

experiment: qHTS profiling of the MIPE4 collection as inhibitors of Plasmodium falciparum (3D7) proliferation (AID 743344);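 also: scaled between DMSO vehicle wells and 0.29 µM artemisinin as full inhibition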; conditions: P. falciparum 3D7 in erythrocytes, SYBR Green DNA fluorescence, 72 h; at 28.5 µM unless noted
Excerpt: Plasmodium falciparum is a virulent malarial parasite that kills 1-2 million people worldwide each year. Transmitted by mosquitoes, the sporozoite form of the parasite enters the blood stream to infect hepatocytes, where they become merozoites that infect red blood cells (erythrocytes). Within erythrocytes, merozoites begin a […] cycle of growth and division, after which the parasite is released to infect new red blood cells. Gametocytes, which form within erythrocytes as well, circulate in the bloodstream and are ingested by the mosquito, thereby completing the life cycle. To profile malarial isolates for differential chemical responses and to identify inhibitors of malarial growth, an assay that measures P. falciparum growth and replication within erythrocytes was employed. This assay uses a DNA binding fluorescent dye (SYBR Green) to detect parasite DNA following cell lysis. Because mature erythrocytes lack DNA, only Plasmodium-derived DNA is detected.
The SYBR Green viability assay was adapted from a method described previously (Plouffe et al., 2008). For screening 3 ul culture medium was dispensed into 1536 well black clear bottom plates (Aurora Biotechnologies) using a Multidrop Combi (Thermo Fisher Scientific Inc.), 23 nL compounds in DMSO were added by a pin tool (Kalypsys), and 5 ul of erythrocytes infected with P. falciparum (0.3% parasitemia, 2.5% hematocrit final concentration) were added. The plates were incubated at 37 C in a humidified incubator in 5% CO2 for 72 h, and 2 ul lysis buffer (20 mM Tris HCl, 10 mM EDTA, 0.16% saponin, 1.6% triton X, 10X SYBR Green I supplied as 10,000X […] by Invitrogen) was added to each well. The plates were mixed for 25 sec with gentle shaking and incubated overnight at room temperature in the dark. The following morning, fluorescence intensity at 485(14) nm excitation and 535(25) nm emission wavelengths was measured on an EnVision (Perkin Elmer) plate reader. Plate reads were normalized relative to the control inhibitor (0.29 uM artemisinin) and vehicle (DMSO) wells present on each plate and then corrected by an algorithm using vehicle-only control plates at the beginning and end of the compound plate stack.

Question: For `Cc1cn([C@@H]2O[C@H](CO)[C@@H](O)[C@H]2F)c(=O)[nH]c1=O`, which parasite growth, % of DMSO control is on record?
Answer: 100%

Question: For `OCCNC1CCCc2c1[nH]c1ccc(-c3ccccc3)cc21` (stereo not given), which parasite growth, % of DMSO control is on record?
Answer: 7.39%

Question: Which parasite growth, % of DMSO control does the source give for `CCC[C@H]1C[C@H](C(=O)N[C@@H]([C@@H]2O[C@@H](SC)[C@@H](O)[C@@H](O)[C@@H]2O)[C@H](C)Cl)N(C)C1` here?
Answer: 30.4%

Question: For `C=C1C(=CC=C2CCC[C@]3(C)[C@@H]([C@H](C)CCCC(C)(C)O)CC[C@@H]23)C[C@@H](O)C[C@@H]1O`, which parasite growth, % of DMSO control is on record?
Answer: 15.5%

Question: For `COc1ccc(S(=O)(=O)Nc2cccnc2Nc2ccc(O)cc2)cc1`, which parasite growth, % of DMSO control is on record?
Answer: 64.8%

Question: Which parasite growth, % of DMSO control does the source give for `CC(=O)OC[C@@H]1O[C@@H](n2ccc(=O)[nH]c2=O)[C@H](OC(C)=O)[C@H]1OC(C)=O` here?
Answer: 158%

Question: For `C=CC[C@@H]1C=C(C)C[C@H](C)C[C@H](OC)[C@H]2O[C@@](O)(C(=O)C(=O)N3CCCC[C@H]3C(=O)O[C@H](C(C)=C[C@@H]3CC[C@H](O)[C@H](OC)C3)[C@@H](C)[C@@H](O)CC1=O)[C@@H](C)C[C@@H]2OC`, which parasite growth, % of DMSO control is on record?
Answer: 8.55%

Question: Which parasite growth, % of DMSO control does the source give for `C=CC(=O)Nc1cc(NC(=O)c2ccc(C)c(NC(=O)c3ccno3)c2)cc(C(F)(F)F)c1` here?
Answer: 34%

Question: For `Oc1ccc(-c2ccc(-c3cc(Nc4cccc(CNC5CC5)c4)n[nH]3)cc2)c(O)c1`, which parasite growth, % of DMSO control is on record?
Answer: 9.07%

Question: For `CN[C@@H]1C[C@H]2O[C@@](C)([C@H]1OC)n1c3ccccc3c3c4c(c5c6ccccc6n2c5c31)C(=O)N[C@H]4O`, which parasite growth, % of DMSO control is on record?
Answer: 5.29%

Question: Which parasite growth, % of DMSO control does the source give for `O=C(O)C=Cc1ccc(Cn2ccnc2)cc1` here?
Answer: 90.5%

Question: With `CCNC(=O)Nc1ccc(-c2nc3c(c(N4CCOC[C@H]4C)n2)CCN(C2COC2)C3)cc1` as the compound, how does the parasite growth, % of DMSO control read?
Answer: 24.6%

Question: Which parasite growth, % of DMSO control does the source give for `COc1cc(C(C)C)c(Oc2cnc(NC(CO)CO)nc2N)cc1I` here?
Answer: 82.2%

Question: With `OCCN1C[C@H](O)[C@@H](O)[C@H](O)[C@@H]1CO` as the compound, how does the parasite growth, % of DMSO control read?
Answer: 96.1%

Question: With `CC(=O)C1=C(O)C=C2Oc3c(C(C)=O)c(O)c(C)c(O)c3C2(C)C1=O` (stereo not given) as the compound, how does the parasite growth, % of DMSO control read?
Answer: 82.6%

Question: Which parasite growth, % of DMSO control does the source give for `Cn1cc(C[C@@H](N)C(=O)O)c2ccccc21` here?
Answer: 103% [at 9.64 µM]

Question: For `O=S(=O)(O)CCSSCCS(=O)(=O)O`, which parasite growth, % of DMSO control is on record?
Answer: 79.5%

Question: For `C[C@H](NCc1ccc(OCc2cccc(F)c2)cc1)C(N)=O`, which parasite growth, % of DMSO control is on record?
Answer: 8.15%

Question: With `FC(F)c1nc2ccccc2n1-c1nc(N2CCOCC2)nc(N2CCOCC2)n1` as the compound, how does the parasite growth, % of DMSO control read?
Answer: 4.72%

Question: Which parasite growth, % of DMSO control does the source give for `CNC(=O)c1cccc(-c2ccc3c(N4CCOC[C@H]4C)nc(N4CCOC[C@H]4C)nc3n2)c1` here?
Answer: 8.56%

Question: Which parasite growth, % of DMSO control does the source give for `COc1ccc(C=Cc2cc(OC)c(OC)c(OC)c2)cc1NC(=O)[C@H](N)CO` here?
Answer: 75.4%

Question: Which parasite growth, % of DMSO control does the source give for `C=CC(=O)Nc1cccc(Nc2nc(NC3CCC(N(C)C)CC3)nc3c2ncn3C(C)C)c1` (stereo not given) here?
Answer: 10.5%

Question: With `C[C@]12C=CC(=O)N[C@@H]1CC[C@H]1[C@H]3CC[C@@H](C(=O)Nc4cc(C(F)(F)F)ccc4C(F)(F)F)[C@@]3(C)CC[C@@H]12` as the compound, how does the parasite growth, % of DMSO control read?
Answer: 9.6%

Question: For `CC(C)N1[N]C(=C2C=c3cc(O)ccc3=N2)c2c(N)ncnc21`, which parasite growth, % of DMSO control is on record?
Answer: 9.52%

Question: Which parasite growth, % of DMSO control does the source give for `COC(=O)[C@@H]1CC2=CC(=O)CC[C@]2(C)[C@@]23O[C@@H]2C[C@@]2(C)[C@H](CC[C@@]24CCC(=O)O4)[C@@H]13` here?
Answer: 74.7%

Question: With `O=C(NNC(=O)c1ccc(CNS(=O)(=O)c2ccc(F)c(Cl)c2)cc1)c1ccccc1` as the compound, how does the parasite growth, % of DMSO control read?
Answer: 371%

Question: With `c1cc(N[C@@H]2CCNC2)nc(-c2cnc3ccc(-c4cn[nH]c4)cn23)c1` as the compound, how does the parasite growth, % of DMSO control read?
Answer: 5.24%

Question: With `Cn1cc(C2=C(c3c4n(c5ccccc35)CCC(CN)C4)C(=O)NC2=O)c2ccccc21` (stereo not given) as the compound, how does the parasite growth, % of DMSO control read?
Answer: 3.66%

Question: Which parasite growth, % of DMSO control does the source give for `NC[C@H]1O[C@H](O[C@H]2[C@@H](O)[C@@H](O[C@H]3O[C@H](CO)[C@@H](O)[C@H](N)[C@@H]3O)[C@H](N)C[C@@H]2N)[C@H](N)C[C@H]1O` here?
Answer: 97.7%

Question: With `COC1=C(OC)C(=O)C(CC=C(C)CCC=C(C)CCC=C(C)CCC=C(C)CCC=C(C)CCC=C(C)CCC=C(C)CCC=C(C)CCC=C(C)CCC=C(C)C)=C(C)C1=O` as the compound, how does the parasite growth, % of DMSO control read?
Answer: 94.3%

Question: Which parasite growth, % of DMSO control does the source give for `CC(=O)O[C@@]12CO[C@H]1C[C@H](O)[C@@]1(C)C(=O)[C@H](O)C3=C(C)[C@@H](OC(=O)C(O)[C@@H](NC(=O)OC(C)(C)C)c4ccccc4)C[C@@](O)([C@@H](OC(=O)c4ccccc4)[C@@H]21)C3(C)C` (stereo not given in full) here?
Answer: 5.89%

Question: With `COc1cccc2c1C(=O)c1c(O)c3c(c(O)c1C2=O)C[C@@](O)(C(=O)CO)C[C@@H]3O[C@H]1C[C@H](N)[C@H](OC2CCCCO2)[C@H](C)O1` (stereo not given in full) as the compound, how does the parasite growth, % of DMSO control read?
Answer: 5.43%

Question: For `N#Cc1c(C2CCNCC2)cc(-c2c(O)cccc2OCC2CC2)nc1N`, which parasite growth, % of DMSO control is on record?
Answer: 12%

Question: Which parasite growth, % of DMSO control does the source give for `Cn1cnc(=N)c2[nH]cnc21` here?
Answer: 5.58%

Question: Which parasite growth, % of DMSO control does the source give for `O=C1NCCc2[nH]c(-c3ccncc3)cc21` here?
Answer: 23.6%

Question: With `O=C1NC(=O)[C@@H](c2cn3c4c(cccc24)CCC3)[C@H]1c1c[nH]c2ccccc12` as the compound, how does the parasite growth, % of DMSO control read?
Answer: 54.8%

Question: For `CNC(=O)Nc1ccc(-c2nc(N3CC4CCC(C3)O4)c3cnn(C4CCC5(CC4)OCCO5)c3n2)cc1`, which parasite growth, % of DMSO control is on record?
Answer: 5.91%

Question: For `Nc1ccn(C2CO[C@H](CO)O2)c(=O)n1` (stereo not given in full), which parasite growth, % of DMSO control is on record?
Answer: 95.7%

Question: For `Cc1onc(-c2ccccc2)c1C(=O)N[C@@H]1C(=O)N2[C@@H](C(=O)O)C(C)(C)S[C@@H]12`, which parasite growth, % of DMSO control is on record?
Answer: 92.7%

Question: Which parasite growth, % of DMSO control does the source give for `COc1ccc(Nc2cc(-c3cnc(N)nc3)nc(N3CCOCC3)n2)cn1` here?
Answer: 16.3%
